Results as given in PubChem BioAssay AID1159580 (chemical genetic matrix, 2015).
Among all 5,500 compounds or so, about 2,000 (36%) were called active. Another 18% or so got no clear call; they are omitted. No stated cut-off is given here; in the data, active means normalized growth mostly below about 0.91 (no sharp cut-off); inconclusive means no clear call, values can overlap the other calls; inactive means mostly above about 0.92. The list shows a part of the results.

Experiment: chemical genetic growth profiling, strain panel (AID 1159580);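 further: tested at 20 µM; growth read once vehicle control cultures reached saturation at 30 °C; 1 = growth at the plate median or of vehicle wells; lower values mean less growth of the strain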
Conditions: S. cerevisiae deletion strains, growth OD

Measured: normalized growth

CC(CC(C(N)=O)(c1ccccc1)c1ccccc1)N(C)C (stereo not given)
inactive: locus YAL021C, strain ccr4, active compounds read low 0.952 | locus YAL026C, strain drs2, active compounds read low 0.977 | locus YAL030W, strain snc1, active compounds read low 0.996 | locus YBL061C, strain skt5, active compounds read low 0.983 | locus YBR009C, strain hhf1, active compounds read low 0.988 | locus YBR023C, strain chs3, active compounds read low 0.949 | locus YBR171W, strain sec66, active compounds read low 0.967 | locus YBR231C, strain swc5, active compounds read low 0.994 | locus YBR279W, strain paf1, active compounds read low 0.995 | locus YCL011C, strain gbp2, active compounds read low 0.963 | locus YCL016C, strain dcc1, active compounds read low 0.989 | locus YCL061C, strain MRC1, active compounds read low 0.981 | locus YCL069W, strain vba3, active compounds read low 0.976 | locus YCR088W, strain abp1, active compounds read low 0.973 | locus YDL005C, strain med2, active compounds read low 0.989 | locus YDL040C, strain nat1, active compounds read low 0.996 | locus YDR001C, strain nth1, active compounds read low 0.974 | locus YDR069C, strain doa4, active compounds read low 0.973 | locus YDR137W, strain rgp1, active compounds read low 0.968 | locus YDR159W, strain sac3, active compounds read low 0.981 | locus YDR195W, strain ref2 0.981 | locus YDR297W, strain sur2, active compounds read low 0.983 | locus YDR334W, strain swr1, active compounds read low 0.942 | locus YDR335W, strain msn5, active compounds read low 0.978 | locus YDR392W, strain spt3, active compounds read low 0.958 | locus YEL003W, strain gim4, active compounds read low 0.982 | locus YEL037C, strain rad23, active compounds read low 0.939 | locus YEL061C, strain CIN8 (second series), active compounds read low 0.982 | locus YER015W, strain faa2, active compounds read low 1.01 | locus YER016W, strain bim1, active compounds read low 0.982 | locus YER111C, strain swi4, active compounds read low 0.994 | locus YER155C, strain BEM2 (second series), active compounds read low 0.985 | locus YFR010W, strain ubp6, active compounds read low 0.964 | locus YGL167C, strain pmr1, active compounds read low 0.988 | locus YGL173C, strain kem1, active compounds read low 0.975 | locus YGL227W, strain vid30, active compounds read low 0.989 | locus YGL240W, strain doc1, active compounds read low 0.981 | locus YGL253W, strain hxk2, active compounds read low 0.937 | locus YHR013C, strain ard1, active compounds read low 0.951 | locus YHR027C, strain rpn1, active compounds read low 0.978 | locus YHR030C, strain SLT2, active compounds read low 1.02 | locus YHR079C, strain IRE1, active compounds read low 1.02 | locus YHR142W, strain chs7, active compounds read low 0.957 | locus YJL092W, strain hpr5, active compounds read low 0.969 | locus YJL095W, strain BCK1 (second series), active compounds read low 0.983 | locus YJL095W, strain BCK1, active compounds read low 0.992 | locus YJL115W, strain asf1, active compounds read low 0.962 | locus YJL129C, strain trk1, active compounds read low 0.952 | locus YJL154C, strain vps35, active compounds read low 0.984 | locus YJL164C, strain tpk1, active compounds read low 0.974 | locus YJL166W, strain qcr8, active compounds read low 0.987 | locus YJL187C, strain SWE1, active compounds read low 0.984 | locus YJR066W, strain TOR1, active compounds read low 0.969 | locus YKL160W, strain elf1, active compounds read low 0.978 | locus YKR026C, strain gcn3, active compounds read low 0.979 | locus YKR091W, strain srl3, active compounds read low 0.987 | locus YLL001W, strain dnm1, active compounds read low 0.994 | locus YLL026W, active compounds read low 0.986 | locus YLL041C, strain sdh2, active compounds read low 0.979 | locus YLR027C, strain aat2, active compounds read low 0.989 | locus YLR113W, strain HOG1, active compounds read low 0.999 | locus YLR221C, strain rsa3, active compounds read low 0.979 | locus YLR258W, strain gsy2, active compounds read low 0.978 | locus YLR262C, strain YPT6 (second series), active compounds read low 0.977 | locus YLR320W, strain mms22, active compounds read low 0.992 | locus YLR342W, strain FKS1, active compounds read low 0.986 | locus YLR357W, strain rsc2, active compounds read low 0.992 | locus YLR370C, strain arc18, active compounds read low 0.984 | locus YLR384C, strain iki3, active compounds read low 0.994 | locus YML120C, strain ndi1, active compounds read low 0.97 | locus YMR058W, strain fet3, active compounds read low 0.967 | locus YMR125W, strain sto1, active compounds read low 0.995 | locus YMR129W, active compounds read low 0.972 | locus YMR205C, strain PFK2, active compounds read low 0.965 | locus YMR231W, strain pep5, active compounds read low 0.983 | locus YNL071W, strain lat1, active compounds read low 0.979 | locus YNL183C, strain NPR1, active compounds read low 0.973 | locus YNL209W, strain ssb2, active compounds read low 0.983 | locus YNL248C, strain rpa49, active compounds read low 0.941 | locus YNL322C, strain KRE1 (second series), active compounds read low 0.983 | locus YNR049C, strain mso1, active compounds read low 0.976 | locus YOR001W, strain rrp6, active compounds read low 0.959 | locus YOR070C, strain gyp1, active compounds read low 0.99 | locus YOR080W, strain dia2, active compounds read low 0.971 | locus YOR083W, strain WHI5, active compounds read low 0.973 | locus YOR106W, strain vam3, active compounds read low 0.982 | locus YOR231W, strain MKK1, active compounds read low 1.04 | locus YOR265W, strain rbl2, active compounds read low 0.991 | locus YOR270C, strain vph1, active compounds read low 0.954 | locus YOR290C, strain snf2, active compounds read low 0.988 | locus YPL051W, strain arl3, active compounds read low 0.996 | locus YPL078C, strain atp4, active compounds read low 0.94 | locus YPL106C, strain sse1, active compounds read low 0.968 | locus YPL240C, strain hsp82, active compounds read low 0.967 | locus YPL256C, strain CLN2, active compounds read low 1.03
